The sample as a whole holds a higher share of hits than the screen did.
BoNT-F LC inh: BoNT/F light chain protease inhibitors, primary screen, biochemical, flow cytometry, MLPCN library. Botulinum neurotoxin type F light chain protease (Clostridium botulinum). Multiplex microsphere protease cleavage assay. inhibition, % at 10 µM. hit rate 0.22% among 360,000. AID 588497, 2011; in the data active = inhibition above about 35%, passing the limit was not always enough; inconclusive = no clear call, values can overlap the other calls; note: plate controls were buffer without enzyme for full effect and enzyme alone for no effect
TcdB inh: TcdB glycohydrolase inhibitors, primary screen, biochemical, single point, plate reader; Toxin B (Clostridioides difficile), P18177; TcdB glycohydrolase enzymatic assay; inhibition, % at 9.99 µM; hit rate 0.24% among 350,000; in the data active = inhibition above about 10%
Anthrax LF prot: Bacillus anthracis LF protease inhibitors, primary screen, biochemical, multiplex microsphere, MLPCN library | Lethal factor (Bacillus anthracis), P15917 | multiplex microsphere protease cleavage assay | inhibition, % at 10 µM | hit rate 0.12% among 360,000 | AID 588501, 2011; note: plate controls were buffer without enzyme for full effect and enzyme alone for no effect
Autofluor counter: compound fluorescence in toxin protease inhibitor counterscreen; compound autofluorescence counterscreen, microsphere flow cytometry; active compounds read high; hit rate 3.1% among 360,000; AID 624483; fluorescence intensity (concentration not given with the values); in the data active = fluorescence intensity above about 16000; inconclusive = no clear call, values can overlap the other calls
BoNT-A LC inh2: BoNT/A light chain protease inhibitors, primary screen, biochemical, flow cytometry, MLPCN library. multiplex microsphere protease substrate cleavage. hit rate 0.17% among 360,000. inhibition, % at 10 µM. Botulinum neurotoxin type A light chain protease (Clostridium botulinum A str. ATCC 3502). AID 588499, 2011; note: plate controls were buffer without enzyme for full effect and enzyme alone for no effect
Starred values were filed as active, the others as inactive; ? = inconclusive; nt = no result given; ! = not active in a repeat. Cut-off read from the data, not from the text of the source, unless noted: active = inhibition above about 30%; inconclusive = no clear call, values can overlap the other calls; inactive = below that.

SMILES | BoNT-F LC inh | TcdB inh | Anthrax LF prot | Autofluor counter | BoNT-A LC inh2
CCN(CC)S(=O)(=O)c1cc(C(=O)Nc2cccnc2Cl)ccc1Cl | -3 | 11* | -6 | 3926 | -1
CCOC(=O)c1cc(NC(=O)C2CCCO2)cc(C(=O)OCC)c1 (stereo unspecified) | 8 | nt | -8 | 16398* | 8
CCCC(=O)Nc1ccc2c(c1)OC[C@H](C)N(Cc1ccccn1)C[C@@H](C)[C@H](OC)CN(C)C2=O | nt | 0 | nt | nt | nt
Cc1ccc(CS(=O)Cc2ccc(C(=O)NCc3ccc4c(c3)OCO4)o2)cc1 (stereo unspecified) | 0 | -1 | 0 | 5404 | -1
C=CCSC1=C(C#N)C2(CCCCC2)C(C#N)C(=O)N1 (stereo unspecified) | 2 | nt | 1 | 19902* | ?
CC/C(=N\NC(N)=O)c1c(O)[nH]c(=O)[nH]c1=O | ? | 2 | -17 | ? | -1
O=C(NC1(C(F)(F)F)C(=O)Nc2c1c(=O)[nH]c(=O)n2Cc1ccccc1)c1ccco1 (stereo unspecified) | 1 | nt | -2 | 22776* | -1
O=C1c2ccccc2C(=O)N1CCc1nc(-c2cccnc2)no1 | -7 | nt | -3 | 4529 | 1
Cc1ccc(NC(=O)CSc2nnc(NC(=O)CN3CCOCC3)s2)cc1 | 5 | nt | -2 | 16377* | 0
COCC(=O)N1CC[C@@H]2[C@H]1c1cc(-c3ccc(OC)cc3)ccc1N(C)[C@H]2CO | nt | 17* | nt | nt | nt
COc1cc(C(=O)Nc2ccc(Br)cc2C(=O)c2cc(OC)c(OC)c(OC)c2)cc(OC)c1OC | -2 | nt | -2 | 24193* | 0
C[C@@H]1CN([C@@H](C)CO)C(=O)c2cc(NC(=O)c3ccncc3)ccc2O[C@H]1CN(C)CC1CCCCC1 | nt | 0 | nt | nt | nt
C[C@@H]1CN([C@@H](C)CO)C(=O)c2cc(NC(=O)Nc3ccccc3)ccc2O[C@@H](C)CCCCO[C@H]1CN(C)S(=O)(=O)c1ccc(F)cc1 | nt | 1 | nt | nt | nt
O=C(Nc1ccc(Cl)cc1)N1CCN(c2ccc3nnc(-c4ccc(F)cc4)n3n2)CC1 | -8 | nt | -5 | 17296* | -3
Cn1c(=O)c2c(nc(CN3CCN(c4ccccc4)CC3)n2Cc2ccccc2Cl)n(C)c1=O | -2 | nt | 0 | 19891* | ?
O=C(CN1CCOCC1)NCC[C@@H]1CC[C@H](NC(=O)Nc2ccc(Cl)cc2)[C@H](CO)O1 | nt | 0 | nt | nt | nt
COCC(=O)Nc1ccc2c(c1)[C@H]1C[C@@H](CC(=O)NCC3CC3)O[C@@H](CO)[C@H]1O2 | nt | 1 | nt | nt | nt
O=C(Nc1ccc(Cl)cc1C(=O)NCCN1CCOCC1)c1ccc(Cl)cc1Cl | -6 | nt | -4 | 9187 | 0
C/C(=C/C(=O)NCc1ccccc1)C(=O)O | 2 | nt | -6 | 22169* | 0
C=CCOC(=O)C1=C(C)N=C2SCCC(=O)N2C1c1ccc(OC(=O)c2ccco2)cc1 (stereo unspecified) | -7 | nt | -1 | 23769* | -1
C[C@H](CO)N1C[C@H](C)[C@@H](CN(C)C(=O)Nc2ccc(F)cc2)OCCCC[C@H](C)Oc2ccc(NC(=O)Nc3ccc4c(c3)OCO4)cc2C1=O | nt | 0 | nt | nt | nt
O=C(C1CCC1)N1CCCCN2[C@@H](CO)[C@@H](c3ccc(-c4cccc(F)c4)cc3)[C@@H]2C1 | nt | 1 | nt | nt | nt
COc1ccccc1CNC(=O)CCCc1cn(C)c2ccccc12 | 16 | -5 | -23 | 3684 | 0
CCCCn1c(O)c(C(CC)=NCc2ccc(F)cc2)c(=O)[nH]c1=O | -2 | nt | -22 | ? | 1
CSc1nnc(C)c(=O)[nH]1 | -8 | nt | -2 | 25237* | -5
SMILES | BoNT-F LC inh | TcdB inh | Anthrax LF prot | Autofluor counter | BoNT-A LC inh2
C=CCn1c(COc2ccc(F)cc2)nnc1SCC(=O)N1CC(=O)Nc2ccccc21 | -4 | nt | 1 | 21515* | -4
O=C(c1cc(C2CC2)nc2ccccc12)N1N=C(C(F)F)CC1(O)C(F)F (stereo unspecified) | 2 | nt | -10 | 18689* | 3
O=C(Cc1ccccn1)NCC[C@H]1CC[C@H](NS(=O)(=O)c2ccc(F)cc2)[C@@H](CO)O1 | nt | 0 | nt | nt | nt
CC(=O)Nc1ccc(S(=O)(=O)NCCc2ccc(S(N)(=O)=O)cc2)cc1 | 6 | nt | -4 | 6434 | 0
O=C1Nc2ccccc2/C1=C/c1cnc[nH]1 | 0 | 1 | -7 | 19606* | 3
O=C(C[C@H]1C[C@H]2c3cc(NC(=O)Cc4ccncc4)ccc3O[C@H]2[C@@H](CO)O1)NCc1cccnc1 | nt | 0 | nt | nt | nt
CN1C(=S)SC(N(O)C(=O)NC2CCCCC2)C1(C)C (stereo unspecified) | 7 | nt | 1 | 21404* | ?
O=C1COc2ccc(C(=O)COC(=O)CNS(=O)(=O)c3cccc(F)c3)cc2N1 | nt | 12* | nt | nt | nt
COCCOC(=O)C1=C(C)N=C2SCCC(=O)N2C1c1cccc(Br)c1 (stereo unspecified) | -6 | nt | 1 | 17065* | -3
O=C(NCCc1ccncc1)C(F)(F)F | 0 | nt | 0 | 24347* | -1
Nc1nnc(Cc2ccc(F)cc2)s1 | -1 | 2 | 4 | 4021 | 1
Cc1c(-c2cccs2)[n+](=O)c2c(n1[O-])CCCC2 | 11 | nt | -22 | 20042* | 4
Cc1cccc(N2CCN(S(=O)(=O)c3ccc4c(c3)n(C)c(=O)c(=O)n4C)CC2C)c1 (stereo unspecified) | 8 | nt | -4 | 19587* | ?
C[C@H]1CN([C@@H](C)CO)S(=O)(=O)c2ccc(C#Cc3ccncc3)cc2O[C@H]1CN(C)C(=O)C1CC1 | nt | 5 | nt | nt | nt
Cc1nnc(NC(=O)CCSc2ccccc2)s1 | -1 | nt | 1 | 16606* | 0
O=C(OCC(=O)N1CCN(C(=O)c2ccco2)CC1)c1cc(-c2ccccc2)nc2ccccc12 | -10 | nt | -10 | ? | -1
O=C(C[C@@H]1CC[C@@H]2[C@H](COC[C@H](O)CN2Cc2nccs2)O1)NCc1ccc(F)cc1 | nt | 0 | nt | nt | nt
C[C@@H]1CN([C@H](C)CO)C(=O)c2cc(NC(=O)Cc3ccccc3)ccc2O[C@@H](C)CCCCO[C@H]1CN(C)S(C)(=O)=O | nt | 0 | nt | nt | nt
COc1ccc(CCNC(=O)c2cc(CC(C)C)on2)cc1OC | -2 | 1 | 6 | 6833 | 4
O=C(Cn1cnc2ccccc21)NCCCN1CCOCC1 | -7 | nt | -3 | 24254* | -4
Brc1c(CSc2nncn2-c2ccccc2)nc2ncccn12 | -2 | nt | 2 | 3344 | 0
C/C(CC(=O)Nc1cccc2c1CCCC2)=N\NC(=O)c1ccccc1N | -4 | nt | -3 | 24027* | ?
CCOc1ccc(N/C=C/C(=O)c2ccc(OC)c(OC)c2)cc1 | -28 | -5 | 6 | 4246 | -7
COc1cccc(/C=N/NC(=O)CSc2cccc3cccnc23)c1 | ? | 3 | 4 | 4139 | -1
O=C(NC1CCC1)[C@H]1[C@H](CO)[C@H]2Cn3c(ccc(-c4ccc(F)cc4)c3=O)[C@H]2N1Cc1ccccn1 | nt | 0 | nt | nt | nt
CCCC(=O)Nc1ccc2c(c1)OC[C@@H](C)N(C(=O)C1CCCC1)C[C@H](C)[C@@H](OC)CN(C)C2=O | nt | 2 | nt | nt | nt
CCC(C)Sc1ccc(-c2nc3cc(C)ccn3c2NC2CCCCC2)cc1 (stereo unspecified) | 18 | -3 | -8 | 20914*! | -5
CC(C)OC(=O)c1cc(C(=O)c2cc(Cl)ccc2O)coc1=N | 3 | 0 | 0 | 5449 | 1

Bioassay records deposited in PubChem BioAssay by several laboratories.
